# Data from article PMC5540273 (PLoS ONE, 2017).
# “And” between values parts separate entries of the source, which are not always exact repeats. Identical values can stand only once. Like-named read-outs stand apart in the source and are kept apart here.
# How the values were obtained:
# PAK1 = conditions: concentration: 1 μM, replicates: in singlicate, n = 1
# PAK2 = conditions: concentration: 1 μM, replicates: in singlicate, n = 1
# PAK3 = conditions: concentration: 1 μM, replicates: in singlicate; n = 1
# PAK4 = conditions: concentration: 1 μM, replicates: in singlicate; n = 1
# PAK6 = conditions: concentration: 1 μM, replicates: in singlicate; n = 1
# PAK7 = conditions: concentration: 1 μM, replicates: in singlicate, n = 1
# PCTK1 = tested on: T1, PCTK1; conditions: concentration: 1 μM, replicates: in singlicate; n = 1
# T1 construct: gene CDK16
# PCTK2 = tested on: T2, PCTK2; conditions: concentration: 1 μM, replicates: in singlicate, n = 1
# T2 construct: gene CDK17
# PCTK3 = tested on: T3, PCTK3; conditions: concentration: 1 μM, replicates: in singlicate, n = 1
# T3 construct: gene CDK18
# PDGFRA = conditions: concentration: 1 μM, replicates: in singlicate, n = 1
# 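Note: KINOMEscan kinase panel screen.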
Compound,%Inh (PAK1) [%],%Inh (PAK2) [%],%Inh (PAK3) [%],%Inh (PAK4) [%],%Inh (PAK6) [%],%Inh (PAK7) [%],%Inh (PCTK1) [%],%Inh (PCTK2) [%],%Inh (PCTK3) [%],%Inh (PDGFRA) [%],%Inh (PAK1; 1 µM),%Inh (PAK2; 1 µM),%Inh (PAK7; 1 µM),%Inh (PCTK2; 1 µM),%Inh (PCTK3; 1 µM),%Inh (PDGFRA; 1 µM)
COc1cc2c(Nc3cccc(NC(=O)c4ccccc4)c3)ncnc2cc1OCCCN1CCOCC1 [GSK223810],4,0,5,0,0,0,0,0,22,63,–,–,–,–,–,–
O=C(Nc1ccccc1F)NC1CCN(c2ccnc(Nc3ccc(F)cc3)n2)C1 (centres unmarked) [GSK1379722],2,16,0,0,0,0,6,0,18,0,–,–,–,–,–,–
O=C(CCO)NCCn1ccc2ncnc(Nc3ccc(Oc4cccc(C(F)(F)F)c4)c(Cl)c3)c21,0,2,28,0,0,0,0,0,0,0,–,–,–,–,–,–
Nc1nccc2scc(-c3ccc4c(c3)CCN4C(=O)Cc3cc(F)ccc3F)c12 [GSK2587663],1,0,19,0,0,0,0,0,20,0,–,–,–,–,–,–
COc1ccc(Nc2nccc(N3CCC(NC(=O)Nc4ccc5c(c4)OCO5)C3)n2)cc1 (centres unmarked) [GSK1379745],0,6,0,0,0,0,6,17,32,0,–,–,–,–,–,–
COc1ccc(-c2nc3n(c2-c2ccncc2)CCC3)cc1 [SKF-104493],–,–,0,0,0,–,0,–,–,–,0% and 27%,23% and 10%,0% and 15%,3% and 0%,0% and 28%,25% and 3%
Cc1cc(N2CCC(NS(=O)(=O)c3ccc(F)cc3)CC2)nc(Nc2cccc(C#N)c2)n1.O=C(O)C(F)(F)F [GSK1653537],0,19,6,0,0,0,0,0,18,0,–,–,–,–,–,–
Fc1ccc(-c2ncn(CCCNCc3ccccc3)c2-c2ccncc2)cc1,30,25,0,11,11,14,7,0,8,0,–,–,–,–,–,–
Fc1cccc(COc2ccc(Nc3ncnc4sc(-c5ccc[nH]5)cc34)cc2Cl)c1 [GW707818],6,5,0,6,11,12,0,22,0,0,–,–,–,–,–,–
CN1c2ccc(-c3ccc(C(=O)NCCO)cc3)cc2-c2[nH]ncc2S1(=O)=O,12,32,20,35,7,16,0,28,0,35,–,–,–,–,–,–
CCCc1ccc(S(=O)(=O)NC2CCN(c3ccnc(Nc4ccc(OC)cc4)n3)C2)cc1 (centres unmarked) [GSK1379737],11,9,100,0,0,0,0,0,0,0,–,–,–,–,–,–
Nc1nc(-c2cccnc2)c(-c2ccnc3ccccc23)s1 [GW684083],0,4,20,0,0,0,0,0,11,0,–,–,–,–,–,–
CS(=O)(=O)CCNCc1nc(-c2ccc3ncnc(Nc4ccc(OCc5cccc(F)c5)c(Cl)c4)c3c2)cs1.Cl [GW583340],19,9,0,0,0,7,3,16,10,0,–,–,–,–,–,–
Cl.c1ccc(Cn2ccc3cc(Nc4ncnc5ccccc45)ccc32)cc1 [GW275568],12,13,0,9,8,35,0,16,18,2,–,–,–,–,–,–
CCc1nc(-c2cccc(C)c2)c(-c2ccnc(NC(=O)c3ccccc3)c2)s1,0,0,2,0,3,0,24,7,1,0,–,–,–,–,–,–
Cc1ccc(NC(=O)c2cccc(C#N)c2)cc1-c1ccc(C(=O)Nc2ccncc2)cc1 [GSK1398463],16,21,0,0,0,1,2,0,18,86,–,–,–,–,–,–
CCC(CC)(CC)n1cnc2c(N)ncnc21 [SKF-97620],10,51,14,0,0,10,2,0,0,24,–,–,–,–,–,–
COc1ccc(Nc2nccc(N3CCC(NC(=O)c4cccc(NC(C)=O)c4)C3)n2)cc1 (centres unmarked) [GSK1379732],0,0,0,0,0,6,0,10,1,0,–,–,–,–,–,–
CSc1ccc(NC2=C(c3ccccc3Cl)C(=O)NC2=O)cc1 [SB-342411],0,0,14,29,8,15,29,31,67,0,–,–,–,–,–,–
COc1ccc(-c2oc3ncnc(N)c3c2-c2ccc(OC)cc2)cc1 [SB-589132],0,16,14,0,0,0,0,0,14,17,–,–,–,–,–,–
CC(C)(C)OC(=O)NC1CCCN(c2cc(-c3ccc4c(N)n[nH]c4c3)nc(N)n2)C1 (centres unmarked) [GSK2286096],0,1,0,0,0,0,4,6,17,0,–,–,–,–,–,–

Compound,%Inh (PAK1) [%],%Inh (PAK2) [%],%Inh (PAK3) [%],%Inh (PAK4) [%],%Inh (PAK6) [%],%Inh (PAK7) [%],%Inh (PCTK1) [%],%Inh (PCTK2) [%],%Inh (PCTK3) [%],%Inh (PDGFRA) [%],%Inh (PAK1; 1 µM),%Inh (PAK2; 1 µM),%Inh (PAK7; 1 µM),%Inh (PCTK2; 1 µM),%Inh (PCTK3; 1 µM),%Inh (PDGFRA; 1 µM)
NC(=O)c1sc(-n2cnc3ccccc32)cc1OCc1ccccc1F [GSK1024306],14,16,0,0,0,4,0,0,1,0,–,–,–,–,–,–
CNc1nccc(-c2c(-c3ccc(F)cc3)ncn2C2CCN(C)CC2)n1 [SB-222903],0,13,0,0,0,0,0,0,0,0,–,–,–,–,–,–
Cl.Cl.c1ccc(-c2cc3ccncc3cc2OC2CCNCC2)cc1 [GSK1122999],15,31,47,0,0,2,2,12,13,0,–,–,–,–,–,–
O=C(NCCCN1CCCC1=O)c1cnc(NCc2cc(Cl)ccc2Cl)nc1NC1CCNCC1,5,0,0,3,0,0,0,0,10,0,–,–,–,–,–,–
CC(=O)Nc1n[nH]c2ncc(-c3ccccc3)cc12 [SB-548492],0,32,0,4,12,0,3,7,4,51,–,–,–,–,–,–
Cc1ccc(C)c(NC(=O)NCCNc2ccnc(Nc3ccc(F)cc3)n2)c1 [GSK1379878],0,0,0,0,100,0,0,0,0,0,–,–,–,–,–,–
O=C(Nc1ccccc1)Nc1ccc(Oc2ccc3nccn3n2)cc1,0,8,0,0,0,0,0,2,0,83,–,–,–,–,–,–
Cl.O=S(=O)(c1cccc(F)c1)c1ccc(Nc2ncnc3cc(Br)sc23)cc1Cl [GSK306886],1,0,0,1,1,9,4,10,11,0,–,–,–,–,–,–
Nc1nc(-c2ccccn2)c(-c2ccnc3ccccc23)s1 [GW548057],0,0,0,0,1,26,0,18,16,1,–,–,–,–,–,–
Fc1cccc(COc2ccc(Nc3ncnc4nn5ccccc5c34)cc2Cl)c1 [GW689066],15,15,8,15,0,0,0,0,0,0,–,–,–,–,–,–
Clc1cc(Nc2ncnc3cc[nH]c23)ccc1OCc1ccccn1,10,29,39,10,29,7,2,19,19,29,–,–,–,–,–,–
Cl.Fc1ccccc1COc1ccc(Nc2ncnc3ccc(-c4nnc(C(F)(F)F)o4)cc23)cc1Cl [GW424170],0,0,0,0,0,10,0,0,17,0,–,–,–,–,–,–
Oc1ccc2ncnc(Nc3ccc(OCc4ccccc4)cc3)c2c1 [GI262866],22,29,87,0,0,0,10,0,13,0,–,–,–,–,–,–
O=C(Nc1n[nH]c2nc(-c3ccco3)c(Br)cc12)c1ccc(CN2CCCC2)cc1.O=C(O)[C@H](O)[C@@H](O)C(=O)O [SB-742352],0,7,0,0,0,0,0,11,0,50,–,–,–,–,–,–
Cl.c1ccc(Cn2ncc3cc(Nc4ncnc5ccccc45)ccc32)cc1 [GW273749],5,0,0,0,15,6,0,0,23,0,–,–,–,–,–,–
Clc1cccc(-c2nc(Nc3ccncc3)c3ccccc3n2)c1 [GW873004],0,0,37,16,0,0,0,0,0,0,–,–,–,–,–,–
Cn1ccc2ncnc(Nc3ccc(Oc4cccc(Cl)c4)c(Cl)c3)c21,18,0,9,19,0,0,24,26,0,26,–,–,–,–,–,–
CCc1nc(-c2cccc(N(C)S(=O)(=O)c3ccccc3)c2)c(-c2ccnc(Nc3ccc(N4CCN(C(C)=O)CC4)nc3)n2)s1 [GSK1645895],6,0,0,0,5,5,8,24,4,14,–,–,–,–,–,–
COC(=O)c1cccc(NC(=O)NCCNc2ccnc(Nc3ccc(F)cc3)n2)c1 [GSK1379883],0,0,0,0,0,0,0,0,0,0,–,–,–,–,–,–
CS(=O)(=O)CCNCc1ccc(-c2ccc3ncnc(Nc4ccc(OCc5ccccc5)c(Cl)c4)c3c2)o1.Cl [GW574783],0,0,7,0,0,0,0,0,0,0,–,–,–,–,–,–
